From PubChem BioAssay (NCATS) come the findings set out here.

Results filed as inconclusive are left out. Activity calls are given as the source filed them. Calls follow the shape of the dose curve; as a rule, active = well fitted cell-killing curve with a large enough effect; inconclusive = small, poorly fitted or top-dose-only effect; inactive = no such curve, though single readings can be large or run the other way.
% is scaled to controls: 0 for no effect and ±100 for the full control effect.

The nature of the assay: qHTS of pediatric cancer cell lines to identify multiple opportunities for drug repurposing: Primary screen for Rh30 cells (AID 1347107). Also: nearly all actives have a fitted effect of over 75% in size. The following applies: Rh30 rhabdomyosarcoma viability, CellTiter-Glo luminescence, 48 h; series mostly up to 46 µM; activity change, negative = cytotoxic: at the top concentration. The method in brief:
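Viability after 48 h compound treatment at 37C, 500-1,000 cells/well, read as ATP luminescence with CellTiter-Glo. Primary screens used 11-point (MIPE, 0.78 nM-46 µM) or 8-point (NPC, 0.59 nM-46 µM) final concentrations; follow-up screens used 11-point dilutions.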
In general terms: Quantitative high-throughput screening tests each substance at several concentrations.
In the case of `NN=C(N)N`, the “activity change, negative = cytotoxic” value was 18.5% (inactive).

`CN1CCN(C(=O)O[C@H]2c3nccnc3C(=O)N2c2ccc(Cl)cn2)CC1`: the Potency entry is “inactive”.

Consider `CC1NCCOC1c1ccccc1` (stereo not given), for which the “activity change, negative = cytotoxic” value is 11.4% (inactive).

Turning to `CC(C)=CC1C(C(=O)OCc2cccc(Oc3ccccc3)c2)C1(C)C` (stereo not given), the “activity change, negative = cytotoxic” value is 19.7% (inactive).

`NCCc1cc(O)c(O)cc1O`: the “activity change, negative = cytotoxic” value was 24.5% (inactive).

On to `CCN(CC)C(=O)N[C@@H]1C=C2c3cccc4[nH]cc(c34)C[C@@H]2N(C)C1`, for which the “activity change, negative = cytotoxic” value was 10.3% (inactive).

For the compound `CCCC(C)(COC(N)=O)COC(=O)NC(C)C` (stereo not given), the Potency entry is “inactive”.

As for `O=[N+]([O-])c1cc([As](=O)(O)O)ccc1O`, the “activity change, negative = cytotoxic” value was 22.5% (inactive).

Turning to `COc1ccc(C(=O)c2c(C)n(CCN3CCOCC3)c3ccccc23)cc1`, the Potency entry was “inactive”.

On to `CCC(C(N)=O)N1CCCC1=O` (stereo not given), for which the “activity change, negative = cytotoxic” value is 12.5% (inactive).

On to `C=C1CC[C@@]2(O)[C@H]3Cc4ccc(O)c5c4[C@@]2(CCN3CC2CC2)[C@H]1O5`, for which the “activity change, negative = cytotoxic” value is 15.3% (inactive).

As for `Nc1ccncc1`, the “activity change, negative = cytotoxic” value is 18.5% (inactive).

Consider `CC(C)NCC(O)c1ccccc1Cl` (stereo not given), for which the “activity change, negative = cytotoxic” value is 29.2% (inactive).

For the compound `CCCN1CCC[C@@H]2Cc3nc(N)ncc3C[C@H]21`, the “activity change, negative = cytotoxic” value is -5.37% (inactive).

Consider `N[C@@H](Cc1ccc(N(CCCl)CCCl)cc1)C(=O)O`, for which the “activity change, negative = cytotoxic” value is 3.84% (inactive).

With `CCCN1CCC[C@@H]2Cc3[nH]ncc3C[C@H]21`, the “activity change, negative = cytotoxic” value was 17.1% (inactive).

As for `CC(=O)[C@H]1CC[C@H]2[C@@H]3CC[C@H]4C[C@](C)(O)CC[C@]4(C)[C@H]3CC[C@]12C`, the “activity change, negative = cytotoxic” value was 24.5% (inactive).

Take `Oc1cc(Cl)ccc1Oc1ccc(Cl)cc1Cl`: the “activity change, negative = cytotoxic” value is 0.921% (inactive).

For `N[C@@H](Cc1ccc(Oc2cc(I)c(O)c(I)c2)c(I)c1)C(=O)O`, the “activity change, negative = cytotoxic” value was 14.6% (inactive).

As for `Clc1cccc(N2CCNCC2)c1`, the “activity change, negative = cytotoxic” value is 11% (inactive).

Regarding `C#CCN(C)[C@H](C)Cc1ccccc1`, the Potency result is “inactive”.

For `CC(C)(C)NCC(O)c1cc(Cl)c(N)c(Cl)c1` (stereo not given), the “activity change, negative = cytotoxic” value is 25.8% (inactive).

Turning to `CC[C@@H](CO)NC(=O)[C@@H]1C=C2c3cccc4[nH]cc(c34)C[C@H]2N(C)C1`, the “activity change, negative = cytotoxic” value was -6.14% (inactive).

Turning to `NP(N)(=O)NC(=O)c1ccc(F)cc1`, the “activity change, negative = cytotoxic” value is 27% (inactive).

`CCN(CC)CCOC(=O)C(O)(c1ccccc1)c1ccccc1`: the “activity change, negative = cytotoxic” value is 6.49% (inactive).

With `Cc1cccc(C)c1NC(=O)CN1CCCC1=O`, the Potency entry is “inactive”.

Consider `CN1C(=S)CN=C(c2ccccc2)c2cc(Cl)ccc21`, for which the “activity change, negative = cytotoxic” value is 12.4% (inactive).

As for `N[C@@H]1C[C@H]1c1ccccc1`, the “activity change, negative = cytotoxic” value was 16.4% (inactive).

Consider `CC[N+](CC)(CC)CC`, for which the “activity change, negative = cytotoxic” value was 25.1% (inactive).

Turning to `CCCC1CCCCN1` (stereo not given), the “activity change, negative = cytotoxic” value is 18.1% (inactive).

As for `C#CCOC(C(=O)OCCN(C)C)(c1ccccc1)c1ccccc1`, the “activity change, negative = cytotoxic” value is 25.1% (inactive).

As to `CN(C)CCc1ccc(O)cc1`, the Potency result is “inactive”.

Turning to `CCN(C(C)=O)c1cccc(-c2ccnc3c(C#N)cnn23)c1`, the “activity change, negative = cytotoxic” value was 10.6% (inactive).

For the compound `CC(=O)Nc1cc([As](=O)(O)O)ccc1O`, the “activity change, negative = cytotoxic” value was 21.2% (inactive).

Regarding `NCC1(CC(=O)O)CCCCC1`, the Potency result is “inactive”.
